# Reference: PubChem BioAssay AID463173 (ICCB-Longwood Screening Facility, Harvard Medical School, 2010)
# About 4,300 (8.3%) of roughly 52,000 compounds were called active. For the sample, actives were picked, then their nearest neighbours and some compounds at random. Unmarked numbers belong to inactive results. Rule as the data show it: active = survival mostly below about 52% (no sharp cut-off); inactive = mostly above about 56%.
# Test system: DeltatarO mutant
# Assay: S. aureus survival, RN4220 and DeltatarO strains – OD600, teichoic acid synthesis inhibitors, primary screen (AID 463173)
# Conditions: S. aureus RN4220 wild type/DeltatarO growth, OD600, 18 h, stronger effect = lower value, screened at 18.75 µg/mL (by protocol)
row,SMILES,survival
1,COc1ccc(C)cc1NC(=O)CSc1nc2ccccc2nc1N1CCOCC1,73%
2,CCCCN(CC)C(=O)CCCn1c(=O)c2cccn2c2ccccc21,49% (active)
3,CCOC(=O)CSc1nc2cc3c(cc2c(=O)n1CCCC(=O)NCc1ccc2c(c1)OCO2)OCO3,83%
4,CCN(c1ccc(Cl)cc1)S(=O)(=O)c1nnc(NC(=O)C2CCCCC2)s1,74%
5,O=C1CC(c2ccccc2)Cc2[nH]c(=O)c(-c3nc(-c4ccc(Cl)cc4)cs3)cc21 (stereo not given),72%
6,Cc1c(C(=O)NCCc2ccccc2)cccc1-n1cnc2cccnc21,75%
7,Cc1ccccc1OC(=O)c1snnc1C,90%
8,O=C(Nc1ccc(-c2nc3cc(Cl)ccc3o2)cc1)c1cc(Br)ccc1Cl,93%
9,COc1ccc(-c2onc(C)c2C)cc1S(=O)(=O)N1CCc2ccccc21,6% (active)
10,CCc1nnc(SCc2cccc(Cl)c2)c2cc3sccc3n12,-2% (active)
11,CCN(CC)N=Nc1ccc(NC(C)=O)cc1,113%
12,CCN(c1ccccc1)S(=O)(=O)c1c(C)nc2scc(C)n2c1=O,66%
13,CS(=O)(=O)c1ncc(N(Cc2ccco2)Cc2ccco2)c(C(=O)Nc2ccccc2Br)n1,53%
14,CCOc1ccc(NC(=O)N2CCC(CN3CCCCCC3)CC2)cc1,115%
15,O=C(Nc1ccc(CN2CCCCC2)cc1)c1cccnc1Cl,71%
16,CCOc1ccccc1C(=O)Nc1ccc(S(=O)(=O)Nc2onc(C)c2C)cc1,77%
17,O=C(CCNS(=O)(=O)c1ccc(Br)s1)Nc1ccc(Br)cc1,40% (active)
18,Cc1ccc(S(=O)(=O)c2nnn3c2nc(NCc2ccc4c(c2)OCO4)c2sccc23)cc1,113%
19,O=C(COc1ccc([N+](=O)[O-])cc1)N1CCC(c2nc3ccccc3s2)CC1,82%
20,CCc1cccc(NC(=O)C2CCCN2S(=O)(=O)c2ccc3nc(-c4ccccc4)[nH]c3c2)c1 (stereo not given),35% (active)
21,Cc1ccc(S(=O)(=O)CC(=O)Nc2sc3c(c2C#N)CCCC3)cc1,119%
22,CC(=O)N1CCCC1c1nc2ccccc2n1Cc1ccc(F)cc1 (stereo not given),85%

row,SMILES,survival
1,O=C(Cn1c(=O)nc(-c2ccccc2)c2ccccc21)NCCc1ccc(Cl)cc1,70%
2,CCC1CN(S(=O)(=O)c2cc(-c3cc(C)no3)ccc2OC)c2cc(Cl)ccc2O1 (stereo not given),62%
3,O=C(CSc1nc2ccccc2n1Cc1ccccc1)Nc1ccccn1,81%
4,COCCCNC(=O)CS(=O)Cc1nc(-c2cccc(C)c2)oc1C (stereo not given),90%
5,CN1CCN(CCNC(=O)c2cnn(-c3ccc(Cl)cc3)c2C2CCN(C(=O)OC(C)(C)C)CC2)CC1,69%
6,CCOC(=O)C1CCCN(C(=O)c2ccc3c(c2)N(Cc2ccccc2)C(=O)c2ccccc2S3=O)C1 (stereo not given),120%
7,COc1ccc(C(=O)Nc2ccc(-c3nc4ncccc4o3)cc2)cc1,78%
8,Cc1ccc(N2CC(c3nc4ccccc4n3CCC3CCCCC3)CC2=O)cc1 (stereo not given),64%
9,COC(=O)CC1Oc2ccc(C)cc2-n2cc(-c3ccc(F)cc3)nc21 (stereo not given),56% (active)
10,Cc1cc(NC(=O)c2cc(-c3ccc(Br)cc3)on2)nn1Cc1ccc(Cl)cc1,155%
11,COc1ccc(C)c2sc(N3CCN(C(=O)c4ccco4)CC3)nc12,17% (active)
12,CCN1/C(=C2\C(=O)N(c3ccc(Cl)cc3)N=C2C)C=Cc2ccccc21,68%
13,COc1ccc(-c2noc(-c3ccccc3NC(=O)c3cc(OC)c(OC)c(OC)c3)n2)cc1,34% (active)
14,Cc1ccc(S(=O)(=O)NNC(=S)NCC2CCCO2)cc1 (stereo not given),69%
15,CC(=O)Nc1ccc(NC(=O)C(NS(=O)(=O)c2ccc(Br)s2)c2ccccc2)cc1 (stereo not given),93%
16,O=C(NC1CCCCC1)c1ccc(Cn2c(SCc3ccc(F)cc3)nc3cccnc32)cc1,32% (active)
17,COc1ccc(C(=O)NC2CC(=O)N(c3ccc4c(c3)OCCO4)C2)cc1 (stereo not given),100%
18,COc1ccc(CNC(=O)CCC2N=C3c4ccccc4N=C(SCc4ccccc4F)N3C2=O)cc1 (stereo not given),37% (active)
19,Cc1oc2ncn(C)c(=O)c2c1C(=O)NCc1ccc(Cl)cc1,84%
20,CC(=O)Nc1ccc(S(=O)(=O)NCc2ccc(C(=O)NCc3ccc(Cl)cc3)cc2)cc1,68%
21,O=C(O)CC1CCS(=O)(=O)C1 (stereo not given),62%
22,Cc1sc2c(c1C)c(=O)n(CCc1ccccc1)c(=O)n2Cc1ccc(F)cc1,52%

row,SMILES,survival
1,O=C(CSc1ncc(-c2ccc(F)cc2)n1Cc1ccco1)OC1CCCCC1,108%
2,Cc1ccc(NC(=O)CSc2nc(=O)n(CCCN(C)C)c3c2CCC3)cc1F,71%
3,CC(C)(C)C1CCc2oc3ccc(NS(=O)(=O)c4cc(Cl)ccc4Cl)cc3c2C1 (stereo not given),73%
4,COc1ccc(-c2nc(CS(=O)CC(=O)NCc3ccccc3Cl)c(C)o2)cc1OC (stereo not given),72%
5,Cc1ccc(C)c(N2CCN(C(=O)CCc3nnc4n(C)c(=O)c5ccccc5n34)CC2)c1,95%
6,CCOc1ccccc1NC(=O)Cn1ccn(-c2ccccc2)c(=O)c1=O,49%
7,COc1cc(C2CC(=O)Nc3ccc4ccccc4c32)ccc1OC(=O)C(C)C (stereo not given),67%
8,Nc1cccc(C(=O)NC23CC4CC(CC(C4)C2)C3)c1,95%
9,CC(=O)N1CCCC1c1nc2ccccc2n1Cc1cccc(C)c1 (stereo not given),72%
10,COc1ccc(Cn2c(CNS(=O)(=O)c3ccc4c(c3)CCCC4)nc3cccnc32)cc1,128%
11,Cc1cc(C(=O)O)on1,83%
12,CCOC(=O)c1c(C)[nH]c(C)c1S(=O)(=O)NCC(=O)N1CCN(c2ccccc2F)CC1,76%
13,CCOC(=O)c1cc(-c2ccccc2)n(CC(=O)NCc2ccc(C)cc2)c1C,37% (active)
14,CCCCOc1cccc(C(=O)Nc2cccc(-c3nc4ncccc4o3)c2C)c1,47%
15,Cc1cc(-c2ccccc2)n2ncc(C#N)c2n1,96%
16,CCOc1ccc(CCNC(=O)c2cc3c(s2)-c2ccccc2OC3)cc1OCC,67%
17,CCOCCc1nn2c(=O)cc(COC(=O)C3CCCCC3)nc2s1,88%
18,CCOc1ccc(NC(=O)c2nn(C)c3c2CS(=O)(=O)c2ccccc2-3)cc1,60%
19,CC(=O)Nc1ccc(NS(=O)(=O)c2c(C)nc3sccn3c2=O)cc1,61%
20,O=C(NCc1ccccc1Cl)c1ccc(Nc2nc3ccccc3n3nnnc23)cc1,84%
21,CC(=O)Nc1nonc1-c1nnc(SCc2ccccc2C)n1C,42% (active)
